Sampled rows, rich in hits. Any-hit rate of the full collection: about 6%.
Tau fibril FP = blocks human tau fibril formation measured by polarization | P10636 | K18 P301L tau heparin fibrillization, Alexa594 FP, 6 h | Potency, µM (doses to about 57.7 µM), for inactives: at the top dose activity, negative = inhibition, usual class: inhibitors | actives 0.39% (n = 280,000) | AID 1468; further: nearly all actives have a fitted effect of over 55% in size
Target sequence (P10636 561-689 P618L limits assumed): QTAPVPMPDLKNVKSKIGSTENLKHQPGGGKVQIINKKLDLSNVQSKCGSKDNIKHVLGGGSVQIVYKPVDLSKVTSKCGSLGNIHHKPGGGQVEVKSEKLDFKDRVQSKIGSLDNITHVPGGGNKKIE
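Compound effects on tau fibrillization are measured by Alexa 594 fluorescence polarization (ex 555, em 632 nm). K18 P301L tau is used at 15 uM with 0.24 uM labeled tracer, and 20 uM heparin induces aggregation over 6 hr at 37 C.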
VDR inhibitor = vitamin D3 receptor (human) inhibition | VDR-SRC2-3 peptide fluorescence polarization, 2 h | AID 504847 | P11473 | actives 0.93% (n = 400,000) | Potency, µM, for the others: max response, negative = inhibition, actives largely listed as inhibitors
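FP read-out; VDR + SRC2-3 coactivator peptide; 23 nl compound by pintool; 2 h RT incubation; reagents held at 4 deg C, protected from light.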
Sfp inh = Sfp phosphopantetheinyl transferase inhibition | Biochemical Sfp PPTase activity, qHTS | AID 1490 | Q9F4F7 | Potency, µM, for inactives: largest response in the series, negative = inhibition, most hits filed as inhibitors | actives 3.5% (n = 310,000);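 further: the enzyme is Sfp with the accession as filed and its product quenches rhodamine fluorescence; 0% = enzyme reaction without inhibitor and -100% = no enzyme wells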
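With Hepes-Na pH 7.6 buffer containing 10 mM MgCl2, Sfp (15 nM) modified BHQ-2-YbbR (12.5 uM) using rhodamine-CoA (5 uM). Two reads 30 minutes apart at 525/598 nm yielded each well's rate.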
Tau fibril ThT = tau fibrillization inhibition (ThT binding) | recombinant tau K18 P301L, heparin-induced fibrillization, ThT fluorescence | Potency, µM (series often up to 57.4 µM), inactives show at the highest dose activity, negative = inhibition, most hits filed as inhibitors | actives 2.1% (n = 270,000) | P10636; further: nearly all actives have a fitted effect of over 55% in size
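In this qHTS, human K18 P301L tau is incubated with compound and heparin for 6 hr at 37 C, and Thioflavin T fluorescence then reports fibril load.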
PLK1 PBD inh = PLK1 (human) polo-box domain binding inhibition; P53350; Plk1 PBD binding of FITC phosphopeptide, fluorescence polarization; Potency, µM, for the others: max response, negative = inhibition, usual class: inhibitors; actives 2.8% (n = 360,000); AID 720504; further: series mostly up to about 57 µM; nearly all actives have a fitted effect of over 65% in size
Tau fluor cs = counter-screen for tau fibril formation inhibitors | tau K18 P301L Alexa594 fluorescence, heparin fibrillization | Potency, µM (series often up to 57.7 µM), for the others: at the highest dose activity change, negative = decrease | actives 0.93% (n = 280,000) | AID 1463; further: nearly all actives have a fitted effect of over 55% in size
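Human tau K18 P301L (15 uM unlabeled, 0.24 uM Alexa 594-labeled) in 100 mM sodium acetate pH 7 with 20 uM heparin, 6 hr at 37 C. ThT 30 uM added, 1 hr ambient; Alexa 594 FP and total fluorescence read at 555/632 nm.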
Starred values were filed as active, the others as inactive; ? = inconclusive; . = not tested or not shown. The call rests on the fitted dose curve; in most records, active means well fitted curve in the direction sought with a large enough effect; inconclusive means small, poorly fitted or top-dose-only effect, or another doubt; inactive means no such curve, though single readings can be large; an effect the other way counts as inactive or inconclusive. Unless noted, on the % scale 0 is the no-effect control and ±100 the full control effect; potency means the concentration at half of the fitted maximal effect.

SMILES	Tau fibril FP	VDR inhibitor	Sfp inh	Tau fibril ThT	PLK1 PBD inh	Tau fluor cs
COP(=S)(OC)SCn1nnc2ccccc2c1=O	.	22.4µM*	22.4µM*	.	8.44µM*	.
CCOC(=O)c1cccc(NC(=O)NCc2ccc3c(c2)CCN3C(=O)c2ccccc2)c1	?	2.3%	.	-12.9%	.	?
Cc1ccc(N2C(=O)/C(=C/c3ccc(CN(CCC#N)S(C)(=O)=O)o3)C(=O)NC2=S)cc1C	?	.	22.4µM*	17.8µM*	.	-25.7%
CCc1cc(=O)oc2cc(C)cc(OCC(=O)N3CCC(C(=O)O)(c4ccccc4)CC3)c12	.	-5.3%	9.0%	.	1.8%	.
Cc1c(C=C2C(=O)N(C)C(=S)N(C)C2=O)c2ccccc2n1CC(=O)NCC1CCCO1 (stereo not drawn)	.	?	50.1µM*	.	2.67µM*	.
COc1ccc(OC)c(-n2c(O)c(C=Nc3c(C)n(C)n(-c4ccccc4)c3=O)c(=O)[nH]c2=S)c1	-11.8%	5.4%	44.7µM*	-9.8%	-26.0%	-7.2%
CN1C(=O)c2ccccc2Sc2ccc(NC(=O)c3ccc(C(F)(F)F)cc3)cc21	?	7.4%	.	14.0%	.	-11.9%
Cc1ccc(F)cc1NC(=O)c1ccc(Cn2nc(N3CCN(c4ccccc4)CC3)ccc2=O)o1	8.1%	5.5%	.	?	.	-21.7%
Nc1nc(O)c(-c2ccccc2)o1	.	4.4%	-9.7%	.	.	.
Cn1c(=O)c2c(nc(N/N=C/c3c(O)n(C4CCCCC4)c(=S)[nH]c3=O)n2C)n(C)c1=O	?	?	70.8µM*	15.8µM*	?	?
O=C(O)c1ccccc1S	-13.5%	.	?	?	.	-11.6%
CCC(C)N1C(=O)/C(=C\c2cc3c4c(c2)CCCN4CCC3)C(=O)NC1=S (stereo not drawn)	-11.9%	?	?	?	0.947µM*	-13.3%
CCOc1ccc(CCNC(=O)c2cc3c(-c4cccc(OC)c4)nn(C)c3s2)cc1OCC	-17.9%	-9.1%	.	?	.	?
NCC(CC(=O)O)c1ccc(Cl)s1 (stereo not drawn)	-0.4%	3.7%	23.9%	-4.8%	.	-0.6%
Cc1cccc(-n2c(O)c(/C=N/Nc3nc4c(c(=O)n(C)c(=O)n4C)n3C)c(=O)[nH]c2=S)c1	?	-1.0%	56.2µM*	12.6µM*	?	?
Cc1ccccc1-n1c(O)c(/C=N/NC(=O)c2ccccc2O)c(=O)[nH]c1=S	?	?	5.6%	?	4.23µM*	-14.0%
CN1CC[C@@]2(c3cccc(O)c3)Cc3nc4ccccc4cc3C[C@H]2C1	2.7%	1.8%	79.4µM*	-8.6%	.	-1.1%
O=C1NC(=S)NC(=O)C1Cc1ccccc1O	.	-0.8%	.	.	-1.3%	.
Cc1nn(-c2ccccc2)c2c1C(c1ccc(F)cc1F)C(C#N)=C(N)O2 (stereo not drawn)	?	?	3.2%	?	21.2µM*	-21.6%
CN(C)c1ncc(/C=C2/C(=O)NC(=S)N(C3CCCCC3)C2=O)cn1	3.6%	.	44.7µM*	?	.	-14.7%
Cc1ccccc1-n1c(O)c(/C=N/Nc2nc3c(c(=O)n(C)c(=O)n3C)n2C)c(=O)[nH]c1=S	?	-2.4%	50.1µM*	?	-9.0%	-14.4%
CCc1ccc(N2C(=O)NC(=O)/C(=C/c3ccsc3)C2=O)cc1	-5.4%	.	50.1µM*	?	.	-11.8%
CC(C)(C)NCC(O)c1cc(Cl)c(N)c(C(F)(F)F)c1 (stereo not drawn)	.	-4.2%	14.0%	.	.	.
O=C1NC(=O)N(c2ccc3c(c2)OCO3)C(=O)/C1=C/c1ccsc1	-7.5%	?	39.8µM*	?	7.52µM*	-5.8%
O=C(Oc1ccccc1)N1CCC2(CC1)CCN(C(c1ccccc1)c1ccccc1)CC2	.	3.5%	22.6%	.	.	.
CCC(=O)C1=C(c2cccc([N+](=O)[O-])c2)N(C(=O)CC)n2c(nnc2C2CCCCC2)S1	-5.6%	6.4%	.	?	.	-19.6%

Assay outcomes deposited in PubChem by National Center for Advancing Translational Sciences (NCATS).
